Measurements reported in PubChem BioAssay (NCATS).
Records with an inconclusive call do not appear. Calls of active or inactive are those of the source. Calls come from the whole dose curve; as a rule, active = well fitted curve in the direction sought with a large enough effect; inconclusive = small, poorly fitted or top-dose-only effect, or another doubt; inactive = no such curve, though single readings can be large; an effect the other way counts as inactive or inconclusive.

Assays:
[1] = tested on: CRL-7250; test: Cytotoxic Profiling of Annotated Libraries Using Quantitative High-Throughput Screening (AID 1296008); conditions: Five cell lines viability, CellTiter-Glo ATP luminescence, 48-72 h; max response: stronger effect = lower value; note: nearly all actives have a fitted effect of over 60% in size; note: potency is the fitted concentration of half-maximal effect; for max response: % is set by controls: 0 for no effect and ±100 for the full control effect
Outline: (§1)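 Compounds were pin-transferred onto cells and incubated 48 or 72 hr at 37 degree Celsius, 95% humidity. CellTiter-Glo was added, plates sat 10 min at room temperature, then ATP-coupled luminescence was imaged as the viability read-out.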

[2] = tested on: HEK293; test: as above; conditions: Five cell lines viability, CellTiter-Glo ATP luminescence, 48-72 h; max response: stronger effect = lower value
Outline: as §1

[3] = tested on: HaCat; test: as above; conditions: Five cell lines viability, CellTiter-Glo ATP luminescence, 48-72 h; max response: stronger effect = lower value
Outline: as §1

[4] = tested on: NIH3T3; test: as above; conditions: Five cell lines viability, CellTiter-Glo ATP luminescence, 48-72 h; max response: stronger effect = lower value
Outline: as §1

[5] = tested on: C33A; test: Primary qHTS to identify gynecologic anti-cancer compounds using libraries of approved drugs and bioactive compounds (AID 1345084); conditions: Gynecologic cancer cell panel viability, ATPlite luminescence, 48 h; series mostly up to 57.5 µM; note: nearly all actives have a fitted effect of over 55% in size; note: potency is the fitted concentration of half-maximal effect
Outline: (§2)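 48 h compound exposure at 37 C, 5% CO2; five-point qHTS. ATPlite luminescence readout of cell ATP.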

[6] = tested on: CAOV3; test: as above; conditions: Gynecologic cancer cell panel viability, ATPlite luminescence, 48 h; series mostly up to 57.5 µM
Outline: as §2

[7] = tested on: CASKI; test: as above; conditions: Gynecologic cancer cell panel viability, ATPlite luminescence, 48 h; series mostly up to 57.5 µM
Outline: as §2

[8] = tested on: Es-2; test: as above; conditions: Gynecologic cancer cell panel viability, ATPlite luminescence, 48 h; series mostly up to 57.5 µM
Outline: as §2

[9] = tested on: HeLa; test: as above; conditions: Gynecologic cancer cell panel viability, ATPlite luminescence, 48 h; series mostly up to 57.5 µM
Outline: as §2

[10] = tested on: Hek293T; test: as above; conditions: Gynecologic cancer cell panel viability, ATPlite luminescence, 48 h, control line for the selectivity index; series mostly up to 57.5 µM
Outline: as §2

[11] = tested on: JEG-3; test: as above; conditions: Gynecologic cancer cell panel viability, ATPlite luminescence, 48 h; series mostly up to 57.5 µM
Outline: as §2

[12] = tested on: OV90; test: as above; conditions: Gynecologic cancer cell panel viability, ATPlite luminescence, 48 h; series mostly up to 57.5 µM
Outline: as §2

[13] = tested on: PA-1; test: as above; conditions: Gynecologic cancer cell panel viability, ATPlite luminescence, 48 h; series mostly up to 57.5 µM
Outline: as §2

[14] = tested on: SKOV3; test: as above; conditions: Gynecologic cancer cell panel viability, ATPlite luminescence, 48 h; series mostly up to 57.5 µM
Outline: as §2

[15] = tested on: HACAT; test: qHTS assay to identify novel small-molecules to repurpose for Merkel cell carcinoma treatment (AID 1296009); conditions: MCC and control cell lines, CellTiter-Glo viability, 72 h; at 44.8 µM (top of the series) unless noted; note: nearly all actives have a fitted effect of over 60% in size
Outline: (§3)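 qHTS format: cells treated with library compounds in DMSO across 8 (NPC) or 11 (MIPE) concentrations. Readout after 72 hr at 37 degree celsius was CellTiter-Glo luminescence.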

[16] = tested on: NIH3T3; test: as above; conditions: MCC and control cell lines, CellTiter-Glo viability, 72 h; series mostly up to 44.8 µM
Outline: as §3

CCCCCCOC(=O)/N=C(\N)c1ccc(NCc2nc3cc(C(=O)N(CCC(=O)OCC)c4ccccn4)ccc3n2C)cc1
inactive: max response [1] -1.92% | max response [3] -18.9% | max response [4] -4.93% | Potency [5] | Potency [6] | Potency [7] | Potency [8] | Potency [9] | Potency [10] | Potency [11] | Potency [12] | Potency [13] | Potency [14]
active: Potency [2] 18.4 µM

CC1CC(=O)C2=C(C1)C1OC1C1(O)C2C(=O)c2cccc(O)c2C1O (configuration not stated)
inactive: max response [1] -42.8% | max response [2] -91.9% | max response [3] -53.4% | max response [4] -27% | Potency [5] | Potency [6] | Potency [7] | Potency [10] | Potency [12] | Potency [14]

C[C@@H]1CN(CC(=O)N2CC(C)(C)c3ncc(Cc4ccc(F)cc4)cc32)[C@@H](CN2CCOC[C@H]2C)CN1
inactive: max response [1] -4.83% | max response [2] -21.9% | outcome [3] | outcome [4] | outcome [15] | Potency [16]

COc1cc(S(C)(=O)=O)ccc1Nc1nc2ccc(-c3ccc(NC(=O)[C@H](C)c4ccc(F)cc4)cc3)cn2n1
active: Potency [2] 0.331 µM
inactive: outcome [1]

CC(C)c1cc2c(N3CCN(C4=NCC(C)(C)S4)CC3)ncnc2s1
active: Potency [1] 3.66 µM | Potency [2] 1.3 µM
inactive: outcome [3] | max response [4] -29.7% | outcome [15] | Potency [6] | Potency [7] | Potency [8] | Potency [9] | Potency [11]

COC(=O)Nc1cc(Nc2cc(NC3CC3)c3ncc(C#N)n3n2)c(Cl)c(N2CCN(C)CC2)c1
active: Potency [1] 9.33 µM | Potency [2] 1.32 µM | Potency [3] 0.741 µM | Potency [4] 14.8 µM

CCC(CC)C(=O)OC12C(OC(=O)C(C)C)C(C)C3(O)C(C=C(CO)CC4(O)C(=O)C(C)=CC43)C1C2(C)C (configuration not stated)
inactive: max response [1] 0.624% | max response [2] -5.82% | outcome [3] | outcome [4] | outcome [15] inactive [at 17.4 µM] | Potency [16] | Potency [5] | Potency [6] | Potency [7] | Potency [9] | Potency [10] | Potency [11] | Potency [13] | Potency [14]
active: Potency [8] 0.0708 µM

CN1C(=O)c2sccc2N(C)c2nc(Nc3ccc(S(N)(=O)=O)cc3)ncc21
active: Potency [1] 7.41 µM | Potency [2] 11.7 µM | Potency [3] 18.6 µM | Potency [4] 16.6 µM

CC(C)c1ccccc1OC(=O)NCCc1ccc2ccccc2c1
inactive: max response [1] -4.95% | max response [2] 2.54% | max response [3] 3.54% | max response [4] 3.78% | Potency [5] | Potency [6] | Potency [7] | Potency [8] | Potency [9] | Potency [10] | Potency [11] | Potency [12] | Potency [13]

CCCCC1CCN(CCCN2C(=O)CCc3ccccc32)CC1
inactive: max response [1] -13.3% | max response [3] -2.1% | max response [4] -7.86% | Potency [5] | Potency [6] | Potency [7] | Potency [8] | Potency [9] | Potency [10] | Potency [11] | Potency [12] | Potency [14]
active: Potency [2] 18.4 µM

CC(C)(C)c1ccc(C(=O)Nc2cc(Cl)c(Br)cc2C(=O)O)cc1
inactive: max response [1] -0.778% | max response [3] -1.9% | max response [4] -19.1% | Potency [5] | Potency [6] | Potency [7] | Potency [8] | Potency [9] | Potency [10] | Potency [11] | Potency [12] | Potency [13] | Potency [14]
active: Potency [2] 23.1 µM

C=C(C)Cn1c(SCC(=O)c2cccs2)nc2sc3c(c2c1=O)CCCC3
inactive: max response [1] -0.048% | max response [3] 2.85% | Potency [5] | Potency [6] | Potency [7] | Potency [8] | Potency [12] | Potency [14]
active: Potency [2] 1.64 µM | Potency [4] 1.84 µM

COc1cc(C[C@H]2C(=O)OC[C@@H]2Cc2ccc(OC)c(OC)c2)ccc1O
active: Potency [1] 0.508 µM | Potency [2] 1.01 µM
inactive: outcome [3] | max response [4] -24.5% | outcome [15] | Potency [6] | Potency [9] | Potency [11] | Potency [12] | Potency [13]

COc1cc(O)cc(OC2OC(CO)C(O)C(O)C2O)c1 (configuration not stated)
inactive: max response [1] -0.834% | max response [2] 0.556% | max response [3] -5.91% | outcome [4] | Potency [16] | Potency [5] | Potency [6] | Potency [7] | Potency [8] | Potency [9] | Potency [10] | Potency [11] | Potency [12] | Potency [13] | Potency [14]

CC(C)C[C@@H]1NC(=O)[C@@H]2C[C@@]34C[C@@H]5[C@@]6(C)CCCC(C)(C)C6CC[C@@]5(C)N(c5ccccc53)[C@H]4N2C1=O (some centres not stated)
inactive: outcome [3] | max response [4] -3.44% | outcome [15] inactive [at 17.4 µM] | Potency [6] | Potency [9]
active: Potency [1] 0.502 µM | Potency [2] 0.796 µM

CC(C)=C1C[C@@]2(C)C(=CC1=O)CC[C@@H](OC(=O)/C(C)=C/CO)[C@@H]2C
active: Potency [1] 3.21 µM | Potency [2] 1.28 µM | Potency [14] 11.2 µM
inactive: outcome [3] | max response [4] -20.7% | outcome [15] | Potency [9] | Potency [10] | Potency [11] | Potency [12]
